PubChem BioAssay AID623911 (Vanderbilt High Throughput Screening Facility, 2012)
About 770 (37%) of roughly 2,100 compounds were called active.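 How the source made its calls: active means by-eye trace score of 1 for enhancers or -1 for inhibitors, so actives lie on both sides (some results past the limit were not filed as active); inactive means score 0, or 3 fluorescent, or 4 baseline rise.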 The list shows a part of the results.

biological target: G protein-activated inward rectifier potassium channel 2 (Homo sapiens) + G protein-activated inward rectifier potassium channel 1 (Homo sapiens) (UniProt P48051+P48549); assay: GIRK1/2 thallium flux modulators, retest, confirmation, cell-based, HEK293 rmGlu8/hGIRK1/2, FluoZin-2 (AID 623911); conditions: HEK293 rmGlu8/hGIRK1/2, thallium flux FluoZin-2; actives lie on both sides; glutamate co-added at its EC20 level
Sequence (P48051 whole entry, looked up): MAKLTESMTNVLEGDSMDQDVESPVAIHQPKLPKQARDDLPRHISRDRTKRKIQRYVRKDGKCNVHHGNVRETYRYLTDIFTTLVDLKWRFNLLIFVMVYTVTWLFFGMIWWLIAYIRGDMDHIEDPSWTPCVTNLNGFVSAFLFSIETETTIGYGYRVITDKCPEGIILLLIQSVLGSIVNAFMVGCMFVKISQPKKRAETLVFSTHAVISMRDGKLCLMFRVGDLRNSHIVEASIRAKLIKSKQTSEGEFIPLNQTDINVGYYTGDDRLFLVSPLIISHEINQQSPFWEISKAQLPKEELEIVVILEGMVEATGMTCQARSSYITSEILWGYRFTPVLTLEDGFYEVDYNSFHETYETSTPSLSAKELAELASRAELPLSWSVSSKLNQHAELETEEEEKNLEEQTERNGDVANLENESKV
Sequence (P48549 whole entry, looked up): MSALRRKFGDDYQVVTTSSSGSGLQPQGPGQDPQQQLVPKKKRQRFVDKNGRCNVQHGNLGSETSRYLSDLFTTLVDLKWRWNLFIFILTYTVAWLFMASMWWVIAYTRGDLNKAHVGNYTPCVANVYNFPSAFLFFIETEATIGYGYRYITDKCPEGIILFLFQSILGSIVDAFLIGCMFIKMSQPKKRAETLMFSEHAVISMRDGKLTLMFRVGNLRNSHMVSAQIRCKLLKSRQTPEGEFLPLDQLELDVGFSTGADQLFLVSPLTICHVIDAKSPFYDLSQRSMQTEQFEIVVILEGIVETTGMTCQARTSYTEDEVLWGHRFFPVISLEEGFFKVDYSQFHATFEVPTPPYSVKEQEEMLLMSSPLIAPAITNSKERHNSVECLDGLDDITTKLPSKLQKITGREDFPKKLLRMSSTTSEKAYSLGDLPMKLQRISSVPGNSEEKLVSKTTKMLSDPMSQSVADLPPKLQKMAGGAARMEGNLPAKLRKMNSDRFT

Manual score, inactive:
CCCCCCCCc1nc(=S)[nH][nH]1 0.5
COc1ccc(CO/N=C/c2c(C)[nH]c(=O)[nH]c2=O)cc1 0
Cc1ccc(C(=O)Nc2cnc3ccccn3c2=O)cc1 0
Cc1ccc(N2CC(C(=O)Oc3cccc(N4C(=O)CCC4=O)c3)CC2=O)cc1 (stereo not drawn) 0
COc1ccc(-n2c(=O)[nH]cc(C(=O)Nc3ccc(NC(C)=O)cc3)c2=O)cc1 0
CCN(C(=O)CSc1nc2ccccc2n1CCc1ccccc1)C1CCS(=O)(=O)C1 (stereo not drawn) 0
CCN(C(=O)COc1cc(=O)n(CC)c2ccccc12)c1cc(Cl)ccc1OC -0.5
CC(C)(C)c1nn(-c2ccccc2)c2[nH]c(=O)c(CNCc3ccc4c(c3)OCO4)cc12 0
COc1ccc(OC)c(-c2c3cc(O)c(=O)cc-3oc3cc(O)c(O)cc23)c1 0
Cc1cc(C)cc(OCC(=O)N2N=C(C(F)(F)F)CC2(O)C(C)(C)C)c1 (stereo not drawn) 0
CCc1cc2cccc(C)c2nc1SCC(=O)c1ccc(NC(C)=O)cc1 0
CC(C)CCn1c(S(=O)(=O)O)nc2ccccc21 0
CCCOc1cccc(-c2cc(-c3n[nH]c(=S)n3CC)c3ccccc3n2)c1 0
O=C(O)c1ccccc1C(=O)Nc1ccc(-c2csc(-c3ccccc3)n2)cc1 0
C(/C=C/C=C/Nc1ccccc1)=Nc1ccccc1 3
O=C(Cc1ccccc1)Nc1nc(-c2cccs2)cs1 0
CCOc1ccc(N2C(=O)/C(=C/c3cc(OC)c(OC)c(OC)c3)N(CC(=O)OC)C2=S)cc1 0
CCCCN1C(=O)c2ccccc2C1C(=O)NC1CCCC1 (stereo not drawn) 0
CCOc1ccc(N2C(=O)c3ccccc3C2O)cc1 (stereo not drawn) 0
CC(C)COc1ccc(Cc2cnc(N)nc2N)cc1 0
O=C1c2ccccc2NC(c2ccc(-c3cccc(Cl)c3)o2)N1O (stereo not drawn) 0.5
Cn1c(=O)cc(OCCCC(=O)NCc2ccc3c(c2)OCO3)c2ccccc21 0
N#C/C(=C/C=C/c1ccccc1)C(=O)Nc1ccccc1 0
S=C(N/N=C/c1ccccc1)N1CCOCC1 0.5
CCC1CCCCN1CCCn1c(=S)[nH]c2ccccc2c1=O (stereo not drawn) 0
O=C(Nc1ccccc1C(=O)N/N=C/c1ccco1)c1ccccc1 0.5
CC(=O)Nc1ccc(NC(=O)CSc2nccn2Cc2ccccc2)cc1 0
CN(C(=S)NC(=O)CCCOc1ccc(Cl)cc1Cl)c1ccccc1 0
c1ccc(Cc2nnc(-c3ccccc3)o2)cc1 0
Cc1ccc(NC(=S)N/N=C/c2c(Cl)cccc2Cl)c(C)c1 0
CCOC(=O)N1CCC(n2c(=S)[nH]c3ccccc3c2=O)CC1 0
Cc1cccc2sc(NC(=O)Cn3cccc3)nc12 0
CC1=NN(C(N)=S)C(=O)C1N=Nc1ccc(C)cc1C (stereo not drawn) 0.5
S=C1Nc2ccccc2Sc2ccc(Cl)cc21 0
CCc1ccc2c(c1)C1(NN=C(c3cccc4ccccc34)S1)C(=O)N2 (stereo not drawn) 0
COc1ccc(C(=O)NC(=S)NC(C)C)cc1Br 0.5
COC(=O)c1ccc(NC(=O)CSc2nnc(COc3ccccc3)n2C)cc1 3
CCn1c(O)c(N=NC2=NC(=O)CS2)c2cc(C)ccc21 0
COc1ccc(-c2nn(-c3ccccc3)cc2/C=N/n2cnnc2)cc1OC 0
O=C(O)c1cnc(-c2ccccc2)nc1Sc1ccccc1Cl 0
Cc1cccc(OCC(=O)NC(=S)N2CCCc3ccccc32)c1 0
COC(=O)c1ccc(NC(=O)C23CC4CC(C2)CC(n2cncn2)(C4)C3)cc1 0
Cn1c2ccccc2c2cc(C(=O)NNS(=O)(=O)c3ccc(F)cc3)sc21 0
CCCCNC(=S)N/N=C1\C(=O)c2cccc3cccc1c23 0
O=C1/C(=C/c2ccc(N3CCCC3)cc2)NC(=S)N1C1CC1 3
CCOC(=O)C(C(=O)OCC)c1cc(Br)c2noc3c2c1C(=O)c1ccccc1-3 3
O=C1OCCC1Sc1nc2cc(Cl)ccc2n1Cc1ccccc1 (stereo not drawn) 0

Manual score, active:
O=C(Nc1ncc(Br)s1)C(Cc1ccccc1)n1cccc1 (stereo not drawn) 1
COc1ccc(C)cc1NC(=O)C(=O)NNC(=O)c1ccco1 1
CC1(C)CC2CC(C)(CN2c2ncnc3ccccc23)C1 (stereo not drawn) -1
Cc1cccc(NC(=S)NC(=O)c2cccs2)n1 1
CCOc1ccc(-c2nnc(NC(=O)c3ccc(OCC(C)C)c(OC)c3)o2)cc1 1
COc1ccc(CNCCC(c2ccc(F)cc2)c2ccc(OC)cc2)cc1 (stereo not drawn) -1
Cc1ccccc1Cn1c(=N)n(CC(O)c2ccco2)c2ccccc21 (stereo not drawn) -1
Fc1ccc2nc(-c3ccccc3)nc(SCc3nnc(-c4ccccc4)o3)c2c1 1
COc1ccc(Br)cc1CNC(=O)Nc1cccs1 1
CC(C)c1nc(=S)c2ccccc2[nH]1 1
Cc1ccc(NC(=O)Cc2ccccc2Cl)cc1S(=O)(=O)N(C)C 1
CC(C)CCn1c(CN2CCN(Cc3ccccc3)CC2)nc2c1c(=O)[nH]c(=O)n2C -1
CCc1cc(C(=O)NNC(=S)Nc2cc(C)ccc2C)cs1 1
CCOC(=O)Cc1csc(NC(=S)NC(=O)c2ccccc2C)n1 1
Cc1ccc(C)c(NC(=S)NNC(=O)c2csc(C(C)C)c2)c1 1
O=C(CSc1nnnn1-c1ccc(O)cc1)Nc1cccc(S(=O)(=O)N2CCCC2)c1 -1
CCc1nc2cc(Cl)c(Cl)cc2[nH]1 1
Clc1ccc2c(c1)-c1nnc(Br)n1-c1ccccc1S2 -1
O=C1OC2(CCCCC2)OC(=O)C1=CNc1nc2ccccc2s1 1
COc1cccc(NC(=O)Cn2cc3c(n2)CCCCC3)c1 1
CCOC(=O)c1c(C)c(C(=O)N2CCc3ccccc3C2)c(C)n1CC -1
